Measurements taken from PubChem BioAssay (EPA / NIEHS).
“And” between values parts separate entries of the source, which are not always exact repeats. Equal values may be shown once. Records with an inconclusive call do not appear. A structure can be active in one record and inactive in another. The source made the active and inactive calls. The calls were made as follows, unless noted: active = hit-call score of the fitted dose curve at least 0.9, where 1 is the maximum; inactive = score below 0.9.

Assays:
[1] = CCTE_Shafer_MEA_dev_correlation_coefficient_mean: CCTE's Neural Network Formation Assay for Mean Correlation Coefficient, Shafer Lab (AID 2284093);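 as to AC50: well mean pairwise spike train correlation integrated as AUC over recording days 5 to 12; potency fitted for loss of correlation relative to DMSO vehicle wells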
Summary of the method: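 Read-out: well-mean correlation coefficient of spike trains between electrode pairs, collapsed over four recording days as trapezoidal area-under-the-curve. Developing rat cortical neuron networks grown on MEAs received test chemical continuously from plating.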

[2] = CCTE_Mundy_HCI_Cortical_Synap_Neur_Matur_NeuriteSpotCountPerNeuriteLength: CCTE's Synaptogenesis and Neurite Maturation Assay in rat cortical cells for Neurite Spot Count per Neurite Length, Mundy Lab (AID 2284210)
Summary of the method: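 Read-out: synaptophysin puncta counted along MAP2-stained neurites, normalised to neurite length, by automated high-content imaging. Rat cortical cells; AraC DIV 5; chemical dosing DIV 7; termination DIV 12. DMSO baseline.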

[3] = CCTE_Mundy_HCI_Cortical_Synap_Neur_Matur_BPCount: CCTE's Synaptogenesis and Neurite Maturation Assay in rat cortical cells for Branch Point Count, Mundy Lab (AID 2284211)
Summary of the method: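 HCI read-out of branch points from MAP2/synaptophysin/Hoechst immunofluorescence; rat cortical cultures, AraC DIV 5, dosing DIV 7, fixed DIV 12; fit in positive direction vs DMSO baseline.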

[4] = CCTE_Mundy_HCI_Cortical_NOG_NeuriteCount: CCTE's Neurite Outgrowth Assay in rat cortical cells for Neurite Count, Mundy Lab (AID 2284212);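 also: cells fixed about two days after chemical exposure began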
Summary of the method: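 Rat cortical primary cells; compound added 2 h post-plating, 1/10 dilution of working solution. Anti-betaIII-tubulin/AF488 ICC; ArrayScan neurite count vs DMSO.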

[5] = CCTE_Mundy_HCI_Cortical_NOG_NeuriteLength: CCTE's Neurite Outgrowth Assay in rat cortical cells for Neurite Length, Mundy Lab (AID 2284213);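 as to AC50: neurites imaged about 48 to 50 h after chemical exposure began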
Summary of the method: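 First, rat primary cortical cells were plated and, 2 h later, given test chemical as a 1/10 dilution. Finally, βIII-tubulin immunostaining enabled automated imaging of neurite length.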

[6] = CCTE_Mundy_HCI_Cortical_Synap_Neur_Matur_NeuriteLength: CCTE's Synaptogenesis and Neurite Maturation Assay in rat cortical cells for Neurite Length, Mundy Lab (AID 2284214)
Summary of the method: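 Cultures of rat primary cortical cells received chemical at DIV 7 and were fixed at DIV 12, after glial arrest with AraC at DIV 5. Neurite length was measured by automated imaging of MAP2 immunofluorescence.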

[7] = CCTE_Mundy_HCI_Cortical_Synap_Neur_Matur_NeuriteSpotCountPerNeuron: CCTE's Synaptogenesis and Neurite Maturation Assay in rat cortical cells for Neurite Spot Count per Neuron Count, Mundy Lab (AID 2284215)
Summary of the method: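 Rat primary cortical cells received AraC at DIV 5, then chemicals with a media change at DIV 7, and were fixed at DIV 12. Synaptophysin puncta on MAP2-stained neurites per neuron were counted by high-content imaging, fitted relative to DMSO.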

[8] = CCTE_Mundy_HCI_Cortical_Synap_Neur_Matur_SynapseCount: CCTE's Synaptogenesis and Neurite Maturation Assay in rat cortical cells for Synapse Count, Mundy Lab (AID 2284218)
Summary of the method: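 Cells were plated, allowed 2 hr to attach, treated with AraC at DIV 5, then exposed to chemicals from DIV 7 until DIV 12. After fixation and MAP2/synaptophysin immunolabelling, synapses per neuron were quantified by automated imaging against DMSO.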

[9] = CCTE_Mundy_HCI_hN2_NOG_NeuriteCount: CCTE's Neurite Outgrowth Assay in human hN2 cells for Neurite Count, Mundy Lab (AID 2284219; active = hit-call score of the fitted dose curve at least 0.9, where 1 is the maximum)
Summary of the method: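 In this morphology assay, hNP1-derived neurons received test chemical 2 h post-plating and were fixed two days later in warm paraformaldehyde/sucrose containing Hoechst 33342. Neurites, labelled by rabbit anti-βIII-tubulin (1:800) and Alexa Fluor-488 (1:500), were counted automatically.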

[10] = CCTE_Mundy_HCI_hN2_NOG_NeuriteLength: CCTE's Neurite Outgrowth Assay in human hN2 cells for Neurite Length, Mundy Lab (AID 2284220; active = hit-call score of the fitted dose curve at least 0.9, where 1 is the maximum)
Summary of the method: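 Read-out is neurite length from high-content imaging of βIII-tubulin/Alexa Fluor-488-labelled neurons, referenced to DMSO controls.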

[11] = CCTE_Mundy_HCI_hN2_NOG_NeuronCount: CCTE's Neurite Outgrowth Assay in human hN2 cells for Neuron Count, Mundy Lab (AID 2284221; active = hit-call score of the fitted dose curve at least 0.9, where 1 is the maximum)
Summary of the method: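 Read-out is the number of betaIII-tubulin-positive neurons imaged by automated high-content analysis, with DMSO as negative control.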

[12] = CCTE_Mundy_HCI_Cortical_Synap_Neur_Matur_NeuriteCount: CCTE's Synaptogenesis and Neurite Maturation Assay in rat cortical cells for Neurite Count, Mundy Lab (AID 2284222)
Summary of the method: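 Chemical exposure runs DIV 7–12 in rat cortical cultures, glia suppressed by AraC at DIV 5; measurement is at DIV 12. Imaging-derived neurite counts are fitted against DMSO baseline.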

[13] = CCTE_Mundy_HCI_Cortical_Synap_Neur_Matur_CellBodySpotCount: CCTE's Synaptogenesis and Neurite Maturation Assay in rat cortical cells for Cell Body Spot Count, Mundy Lab (AID 2284223)
Summary of the method: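 Rat primary cortical cultures received AraC at DIV 5 to arrest glia, were dosed with chemical at DIV 7 with media change, and were fixed at DIV 12 (288.33 h). Synaptophysin puncta on MAP2-positive cell bodies per neuron were counted by high-content imaging versus DMSO.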

[14] = UKN2_HCS_IMR90_neural_migration: University of Konstanz (UKN) Leist Lab Neural Crest Cell Migration Assay in human induced IMR90 Pluripotent Stem Cells (UKN2) (AID 2284204); details: actives raise or lower the signal
Summary of the method: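 Stopper-exclusion migration (cMINC), human iPSC-derived neural crest cells; N2-S + EGF/FGF; compound added 24 h post-stopper removal, 24 h exposure. Readout: calcein-AM/Hoechst 30 min, HCS fluorescence imaging; bidirectional fitting, DMSO baseline.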

[15] = IUF_NPC1b_proliferation_BrdU_72hr: Leibniz Research Institute for Environmental Medicine (IUF) 72-hour Neural Progenitor Cell Bromodeoxyuridine (BrdU) Proliferation Assay (NPC1b) (AID 2284207)
Summary of the method: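 Luminescent BrdU ELISA measured DNA synthesis during the last 16 h of a 72 h exposure of primary human neural progenitor spheres grown with EGF and FGF. Signal was fitted relative to DMSO controls.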

[16] = IUF_NPC1a_proliferation_area_72hr: Leibniz Research Institute for Environmental Medicine (IUF) 72-hour Neural Progenitor Cell Proliferation Area Assay (NPC1a) (AID 2284208)
Summary of the method: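 Read-out: increase in sphere area over 72 h by automated phase-contrast imaging, fitted in positive direction versus DMSO baseline. One hNPC sphere (0.25-0.35 mm) per well in EGF/FGF medium; growth-factor withdrawal served as positive control.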

[17] = IUF_NPC1_viability_72hr: Viability Assessment at 72 hours in the Leibniz Research Institute for Environmental Medicine (IUF) Neural Progenitor Cell Proliferation Assay (NPC1) (AID 2284209)
Summary of the method: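 Spheres of primary human neural progenitors were plated singly in proliferation medium and treated for 72 h. Mitochondrial reduction of resazurin was then measured by fluorescence and analysed against DMSO controls.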

[18] = TAMU_PeakParms_SingleDonor1434_Chronotropy: Texas A&M University (TAMU) 1.5-hr Human Induced Pluripotent Stem Cell (iPSC)-derived Cardiomyocytes Calcium (Ca+2) Flux Assay for Cardiotoxicity: Chronotropy (changes in peak frequency) (AID 2284217); details: actives raise or lower the signal
Summary of the method: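 Beat frequency of single-donor iPSC cardiomyocytes was recorded through a calcium-sensitive dye 1.5 hours after exposure to four concentrations up to 100 uM. An EC05 point of departure was derived.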

[19] = UKN4_HCS_LUHMES_neurite_outgrowth: University of Konstanz (UKN) Leist Lab Neurite Outgrowth Assay in human LUHMES cells (UKN4) (AID 2284206); details: actives raise or lower the signal
Summary of the method: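 Human LUHMES cells were differentiated for two days, replated and treated with chemicals for 24 h. Neurite outgrowth was quantified as calcein-stained neurite area by HCS imaging, fitted bidirectionally relative to DMSO.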

[20] = BSK_BT_PBMCCytotoxicity: PBMC Cytotoxicity Assessment in the BioMAP Diversity Plus: BT Assay (AID 2284225); details: primary human B cells with PBMC;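 also: PBMC viability measured by Alamar Blue dye reduction fluorescence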
Summary of the method: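 Viability by Alamar Blue reduction (6 h, ex/em 546/580 nm) after 90 h culture of SEB/TSST-1-activated PBMC (20 ng/mL each) given compound 1 h before activation. DMSO served as baseline for curve fitting.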

Measured: AC50

CCN(CC)c1nc(C)cc(OP(=S)(OC)OC)n1
inactive: [2] | [8] | [12] | [13]
active: [1] 27.4 µM | [3] 67.1 µM | [4] 79.4 µM | [5] 88.7 µM | [6] 78.6 µM | [7] 84.5 µM | [9] 72.4 µM | [10] 60.7 µM | [11] 50 µM

CO/N=C(/C1=NOCCO1)c1ccccc1Oc1ncnc(Oc2ccccc2Cl)c1F
active: [1] 844 nM and 1.02 µM | [15] 0.142 µM | [2] 3.03 µM | [3] 7.61 µM | [4] 3.51 µM | [5] 2.74 µM | [6] 4.34 µM | [7] 2.16 µM | [8] 2.75 µM | [12] 3.45 µM | [13] 3.26 µM
inactive: [14] | [16] | [17]

CNC(=O)Oc1cccc2ccccc12
active: [1] 12.8 µM
inactive: [1] | [15] | [16] | [17] | [2] | [3] | [4] | [5] | [7] | [18] | [8] | [12] | [13]

CC(C)=CC1C(C(=O)OCc2coc(Cc3ccccc3)c2)C1(C)C (stereo unspecified)
inactive: [1]

N#CN=C1SCCN1Cc1ccc(Cl)nc1
inactive: [1] | [15] | [16] | [17] | [2] | [3] | [4] | [5] | [6] | [7] | [8] | [12] | [13]

CS(=O)(=O)c1ccc(C(=O)C2C(=O)CCCC2=O)c([N+](=O)[O-])c1
inactive: [1] | [14] | [15] | [16] | [17] | [2] | [3] | [4] | [5] | [6] | [7] | [8] | [12] | [13]

CC1(C)C(C(=O)OC(C#N)c2cccc(Oc3ccccc3)c2)C1(C)C (stereo unspecified)
active: [1] 4.17 µM

COP(=S)(OC)SCn1nnc2ccccc2c1=O
inactive: [15] | [16] | [17] | [2] | [3] | [4] | [5] | [6] | [7] | [8] | [12] | [13]
active: [1] 15 µM | [14] 19.6 µM | [19] 15.4 µM

CCNC(=O)NC(=O)C(C#N)=NOC
active: [8] 0.0179 µM
inactive: [1] | [15] | [16] | [17] | [2] | [3] | [4] | [5] | [6] | [7] | [12] | [13]

COCC(C)N(C(=O)CCl)c1c(C)csc1C (stereo unspecified)
inactive: [20]

O=C1C2CC=CCC2C(=O)N1SC(Cl)(Cl)Cl (stereo unspecified)
inactive: [18]
active: [1] 9.85 µM

COP(=O)(OC)O/C(C)=C/C(=O)N(C)C
inactive: [1] | [2] | [3] | [4] | [5] | [6] | [7] | [8] | [12] | [13]

CCSC(=O)N1CCCCCC1
inactive: [1] | [14] | [15] | [16] | [17] | [2] | [4] | [5] | [6] | [7] | [8] | [12] | [13]

COP(=S)(OC)Oc1ccc([N+](=O)[O-])c(C)c1
inactive: [1]

CCOC(=O)C(C)OC(=O)c1cc(Oc2ccc(C(F)(F)F)cc2Cl)ccc1[N+](=O)[O-] (stereo unspecified)
inactive: [1]
